Screening results from PubChem.
ST2 IL33 inh – blocks human ST2 binding to IL-33 | Q01638 | AlphaLISA ST2-Fc/biotin-IL-33 interaction, 1 h | inhibition, % for hits at 17 µM | actives 2.3% (n = 78,000); in the data active = inhibition above about 30%
Target sequence (Q01638 whole entry, looked up): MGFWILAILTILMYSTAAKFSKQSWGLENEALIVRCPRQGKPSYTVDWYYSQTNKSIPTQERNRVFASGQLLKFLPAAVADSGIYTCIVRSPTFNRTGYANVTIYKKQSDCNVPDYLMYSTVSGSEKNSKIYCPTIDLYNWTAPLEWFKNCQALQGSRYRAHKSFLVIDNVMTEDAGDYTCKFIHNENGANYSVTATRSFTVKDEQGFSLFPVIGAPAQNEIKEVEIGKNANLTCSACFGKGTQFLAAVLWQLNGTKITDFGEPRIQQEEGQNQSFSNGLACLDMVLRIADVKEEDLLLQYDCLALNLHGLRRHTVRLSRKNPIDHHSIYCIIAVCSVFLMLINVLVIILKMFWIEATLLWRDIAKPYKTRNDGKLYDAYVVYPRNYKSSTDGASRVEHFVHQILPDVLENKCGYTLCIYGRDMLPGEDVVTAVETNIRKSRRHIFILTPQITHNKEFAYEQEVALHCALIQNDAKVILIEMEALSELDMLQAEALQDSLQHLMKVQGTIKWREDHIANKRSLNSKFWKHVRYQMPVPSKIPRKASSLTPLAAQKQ
* marks the source's active call; other numbers are inactive results; i = inactive. Only a selection was taken, and hits are over-represented in it overall.

SMILES | ST2 IL33 inh
O=C1NCC(=O)N2CCN(C(=O)c3ccccc3OC(F)(F)C(F)F)CC12 (stereo not drawn) | i
COc1ccc(NC(=O)c2cc3c(=O)n4cccc(C)c4nc3n2C)c(OC)c1 | i
Cc1ccc(Cl)cc1NC(=O)c1ccccc1C(=O)Nc1cc(Cl)ccc1C | i
COc1cccc(N2C(=O)Nc3ccc(Br)cc3C2(O)C(=O)NC2CCCCC2)c1 (stereo not drawn) | i
COc1cc(CN2CCCN(C)CC2)cc(Br)c1O | i
CCN1CCN(C(=O)C2CCN(S(=O)(=O)c3cccc4cccnc34)CC2)CC1 | i
C=CCN(Cc1ccccc1Cl)C(=O)c1cc(C2CC2)[nH]n1 | i
Cc1cc2ccccc2n1CCNC(=O)c1cc2ccccc2oc1=O | i
OCCn1c(-c2ccc(Cl)c(Cl)c2)csc1=Nc1ccccc1 | 48.0%*
Cc1ccc(Nc2cc(C)nc(Nc3ccc(NC(=O)c4ccccc4C)cc3)n2)cc1 | i
CCCCNC(=O)c1ccc2c(c1)NC(=O)C(N1CCCC1)S2 (stereo not drawn) | i
C=CCNc1nc(C2(C)CC3(CC(C)(C)OC3=O)C(=O)O2)cs1 (stereo not drawn) | i
COc1cc(/C=C2/C(=O)N(c3ccccc3)N=C2C)ccc1OCCOCCOc1ccccc1 | 45.0%*
CN(CCC(O)c1ccccc1)c1nncc(-c2cc3ccccc3o2)n1 (stereo not drawn) | i
CN(C)c1ccc(/C=C/c2c([N+](=O)[O-])c(=O)n(C)c(=O)n2C)cc1 | i
Cc1cc(C)n(CC(O)Cn2c(C)c(C)c3ccccc32)n1 (stereo not drawn) | i
CC(C)Oc1ccc(C(O)=C2C(=O)C(=O)N(c3nccs3)C2c2ccc([N+](=O)[O-])cc2)cc1 (stereo not drawn) | 35.0%*
COc1ccc(S(=O)(=O)N=C2C=CC(=O)c3ccccc32)cc1 | 39.0%*
Fc1ccccc1OCCCn1ccnc1 | i
O=C(Cn1nc(-c2ccccc2)ccc1=O)NCc1cccnc1 | i
CC(C)C[C@@H](NC(=O)[C@@]1(O)C[C@@H](O)[C@H](O)[C@@H](NC(=O)CS(=O)(=O)c2ccccc2)C1)C(N)=O | i
O=C(O)C[C@@H]1CCN(C(=O)Cc2ccccc2)C[C@@H]1CCN1CCN(c2cccc(C(F)(F)F)c2)CC1 | i
Fc1ccc(NC2CCCN(Cc3cccc4ncccc34)C2)cc1 (stereo not drawn) | i
Cc1cc(C)n(CC(C)NC(=O)c2ccc(-n3cnnn3)cc2)n1 (stereo not drawn) | i
COc1ccccc1CNc1ccc2c(c1)ncn2C(C)(C)C | i
SMILES | ST2 IL33 inh
Cn1c(/C=C/c2ccc([N+](=O)[O-])o2)nc2ccc(I)cc2c1=O | i
Cc1ccc(S(=O)(=O)N(c2ccccc2N2CCOCC2)C(F)F)cc1 | i
COc1ccc(/C=C2\N=C(c3cccc(I)c3)OC2=O)cc1[N+](=O)[O-] | i
C=C(C)CN(CC)Cc1ccc(-c2ccccc2[N+](=O)[O-])o1 | 33.0%*
c1cc(Nc2cccc3nccnc23)c2nccnc2c1 | 40.0%*
CNc1nc(C(=O)N2CCC3(CCCN(C)CC3)CC2)cs1 | i
CCOC(=O)CC1=C(C(=O)OCC)C(c2ccc(C)o2)C(C#N)=C(N)O1 (stereo not drawn) | i
COc1ccc(C2CC(c3ccccc3)=NN2C(=O)c2ccccc2)cc1 (stereo not drawn) | i
COc1ccccc1CNC(=O)CCC1N=C2c3ccccc3N=C(SCC#N)N2C1=O (stereo not drawn) | i
CC1=C(C(=O)Nc2ccccc2C)C(c2ccncc2)n2nc(SCc3ccccc3)nc2N1 (stereo not drawn) | 33.0%*
CC(C)c1ccccc1NC(=O)CSc1nnc(COc2ccc3c(c2)CCCC3)o1 | i
CCOC(c1ccccc1)c1ccc2c(c1)CN(Cc1ccc(C#CC(C)(C)O)cc1)CCO2 (stereo not drawn) | i
CN(C)CCNC(=O)C1(O)c2ccccc2NC(=O)N1c1ccc(Cl)cc1 (stereo not drawn) | i
CC(=O)Nc1ccc(S(=O)(=O)N(CCCN2CCOCC2)Cc2cccs2)cc1 | i
COc1cccc(-c2ncnn2-c2sc3c(c2C#N)CCCCC3)c1OC | i
CCCCOc1ccc(C2=N/C(=C\c3ccc([N+](=O)[O-])cc3)C(=O)O2)cc1 | i
COc1ccc(C(=O)ON=C2C(C)=CC(=O)C=C2C)cc1 | 52.0%*
c1ccc2c(c1)Nc1ccc3ccccc3c1S2 | 39.0%*
Cc1ccc(C)c(NS(=O)(=O)c2cccc3c2C(=O)c2ccccc2C3=O)c1 | 54.0%*
CC(C)SCCn1nc(C2CCCNC2)n(-c2ccccc2)c1=O (stereo not drawn) | i
COc1ccccc1Cn1c(-c2ccccc2)cn2c3c(=O)n(C)c(=O)n(C)c3nc12 | i
Cc1c(C)n(CC(O)CN2CCOCC2)c2ccccc12 (stereo not drawn) | i
CCCC1COCCN1C(=O)c1c[nH]c(=O)[nH]c1=O (stereo not drawn) | i
Cc1cccn2c(=O)c(C=NCc3ccccc3)c(NCCO)nc12 | i
COc1ccc2nc(N=C(N)NC(=O)Nc3ccccc3)nc(C)c2c1 | i
SMILES | ST2 IL33 inh
Fc1cccc(C2NCCc3c2[nH]c2ccccc32)c1 (stereo not drawn) | i
CCC1CCCCN1CCCNC(=O)c1cc2cc3ccc(OC)cc3nc2o1 (stereo not drawn) | i
CN1CCN(c2ncnc3c2cnn3Cc2ccc(Cl)cc2Cl)CC1 | i
COc1ccc2c(c1)C(C)(C)C1(C=Cc3cc([N+](=O)[O-])cc(OC)c3O1)N2C (stereo not drawn) | 73.0%*
COC1CCCCC1NS(=O)(=O)c1ccccc1 (stereo not drawn) | i
Cn1c(=O)c2c(nc(Oc3ccc4c(c3)OCO4)n2Cc2ccc(Cl)cc2)n(C)c1=O | i
Cc1ccc(CN2CCC(OCc3cccnc3)CC2)o1 | i
O=C(O)[C@@H]1[C@H](C(=O)Nc2cccc3cccnc23)[C@@H]2C=C[C@H]1C2 | i
O=C(NCCCN1CCOCC1)c1ccncc1 | i
CC(C)CC(C(=O)Nc1cccc(C(F)(F)F)c1)N1C(=O)c2ccccc2C1=O (stereo not drawn) | i
Cc1ccccc1Nc1sc(C(=O)c2ccccc2)c(N)c1C#N | i
CCCOc1ccc(-c2nc3s/c(=C\c4ccc(OC)cc4)c(=O)n3n2)cc1 | i
CC1(C)CC(=O)C(C(C2=C(O)CC(C)(C)CC2=O)c2cccc(O)c2)C(=O)C1 (stereo not drawn) | i
O=c1n(Cc2cccc(F)c2F)nc(C2CCNCC2)n1Cc1ccccc1 | i
Cc1ccc(-c2nc(CN3CCN(c4ccc(Cl)cn4)CC3)c(C)o2)o1 | i
COc1ccc(/C=C(\C#N)c2nc(-c3cccc([N+](=O)[O-])c3)cs2)cc1O | 35.0%*
CCNC(=O)c1ccccc1-c1cccc2cnccc12 | i
CN(C)S(=O)(=O)c1ccc(-c2ccccc2)cc1 | i
Fc1ccc(-c2[nH]ncc2CNC(Cn2ccnc2)c2ccccc2)cc1 (stereo not drawn) | i
CC(=O)Nc1ccc(S(=O)(=O)NCc2ccccc2)cc1 | i
COc1ccc(CC(=O)N2CC[C@@H](CC(=O)O)[C@@H](CCN3CCN(c4cccc(C(F)(F)F)c4)CC3)C2)cc1 | i
COCCN(CCOC)CC[C@@H]1CC[C@H](O)[C@@H](C(=O)Nc2ccccc2)O1 | 38.0%*
CC(C)c1cc(C(=O)NC(Cn2ccnc2)C(C)C)nc2ncnn12 (stereo not drawn) | 30.0%*
Clc1ccccc1COc1ccc(Br)cc1 | i
COc1cccc(C2C(C(C)=O)=C(O)C(=O)N2CCc2ccccc2)c1 (stereo not drawn) | i
SMILES | ST2 IL33 inh
C=CCn1c(=O)c(-c2ccc3ccccc3n2)cc2ccccc21 | i
Cc1ccc(-c2csc(/C(C#N)=C/c3cccs3)n2)cc1 | 64.0%*
CSc1cccc(NC(=O)N2CCCCC2CCN2CCOCC2)c1 (stereo not drawn) | i
COc1cc2c(C(=O)NCCC3=CCCCC3)cn(CC(C)C)c(=O)c2cc1OC | i
O=C(O)c1cccc(N2C(=O)C3C4C=CC(O4)C3C2=O)c1 (stereo not drawn) | i
COc1ccc(N2CC(NC(=O)c3ccco3)CC2=O)cc1 (stereo not drawn) | i
CCCCNC(=O)CCc1nc2sc3c(c2c(=O)[nH]1)CCCC3 | i
